From PubChem BioAssay (EPA / NIEHS) come the findings set out here.

Test [1] in a line: CCTE_Harrill_HTTr_Apoptosis_MCF7: CCTE's 6-hour Apoptosis Assessment for the High-Throughput Transcriptomics (HTTr) Platform, in MCF-7 cells cultured in DMEM + 10% fetal bovine serum, Harrill Lab (AID 2284011). The essentials:
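MCF-7 cells in DMEM + 10% fetal bovine serum were exposed to chemicals for 6 hours over an eight-point dilution series. Caspase-3/7 activation was imaged by high content imaging with CellEvent Caspase 3/7 Green; bidirectional fitting used DMSO as baseline.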

Test [2] in a line: CCTE_Shafer_MEA_acute_burst_number: CCTE's Neural Acute Assay for Single-Electrode Bursts, Shafer Lab (AID 2284013). The essentials:
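Primary rat cortical neurons on 16-electrode MEA wells, treated on DIV 13 or 15 with compound at 0.03-40 uM. Single-electrode burst count from 40-min recordings at 37 C before and after exposure; percent change from baseline per well, DMSO negative control.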

Test [3] in a line: CCTE_Shafer_MEA_acute_burst_duration_mean: CCTE's Neural Acute Assay for Mean Burst Duration, Shafer Lab (AID 2284014).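 Further: hits are decreases in mean burst duration relative to DMSO controls.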 The essentials:
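Rat primary cortical neurons on 48-well MEA, treated at DIV 13 or 15 with 0.03-40 uM in at least 3 wells. Value is percent change in mean burst duration, comparing 40 min recordings at 37 C before and during exposure.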

Test [4] is described as follows: CCTE_Shafer_MEA_acute_per_burst_spike_number_mean: CCTE's Neural Acute Assay for Average Number of Spikes Per Burst, Shafer Lab (AID 2284015).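 Further: hits are decreases in mean spikes per burst versus baseline.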 The essentials: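 Percent change in mean spikes per single-electrode burst is compared between a 40 min baseline and a 40 min recording with compound (0.03-40 uM). Cultures were rat cortical neurons on MEA plates at DIV 13 or 15, recorded at 37 C, with DMSO as the negative control.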

Test [5] can be described thus: CCTE_Shafer_MEA_acute_interburst_interval_mean: CCTE's Neural Acute Assay for Mean Interburst Interval, Shafer Lab (AID 2284016).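 Further: percent change of mean interburst interval versus each well's own pre-dose baseline; curves fitted for decrease in interburst interval relative to DMSO.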 The essentials: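 Percent change in mean single-electrode interburst interval was calculated per well from 40 min recordings before and after compound (0.03-40 uM). Recordings were made at 37 C on rat cortical cultures at DIV 13 or 15, with spikes detected at 8x rms threshold.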

A short description of test [6]: CCTE_Shafer_MEA_acute_burst_percentage_mean: CCTE's Neural Acute Assay for Percentage of Spikes in a Burst, Shafer Lab (AID 2284017).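 On AC50: curve fitted for loss of signal so potency reflects decreased burst percentage.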 In outline: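 Well-level mean burst percentage from a 40-min recording after compound (0.03-40 uM) expressed as percent change from a 40-min baseline at 37C. Cultures: primary rat cortical neurons on MEA, dosed on DIV 13 or 15; fitted downward relative to DMSO.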

Test [7] in a line: CCTE_Shafer_MEA_acute_burst_percentage_std: CCTE's Neural Acute Assay for Standard Deviation of Burst Percentage, Shafer Lab (AID 2284018).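 Further: fitted in the negative direction so actives lower burst percentage SD.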 The essentials:
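Rat primary cortical neurons on 48-well MEAs, DIV 13 or 15, 37 C. 40-min baseline then 40-min recording with compound (0.03-40 uM); well-level SD of per-electrode burst spike percentage, expressed as percent change from baseline.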

Test [8] in a line: CCTE_Shafer_MEA_acute_per_network_burst_spike_number_std: CCTE's Neural Acute Assay for Standard Deviation of Number of Spikes in a Network Burst, Shafer Lab (AID 2284020).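 Further: fitted for decrease in spike-number SD versus DMSO so actives lower it.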 In outline:
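Rat primary cortical neurons on 48-well MEA (16 electrodes/well), treated DIV 13 or 15 at 0.03-40 uM, ≥3 wells per compound. 40 min recordings at 37 C before and after dosing; value is percent change in network-burst spike-number SD, negative direction vs DMSO.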

Test [9] is described as follows: CCTE_Shafer_MEA_acute_per_network_burst_electrodes_number_mean: CCTE's Neural Acute Assay for Mean Number of Electrodes in a Network Burst, Shafer Lab (AID 2284021).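 Further: curves fitted for decreases only so hits reduce electrodes per burst.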 In outline: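 Rat primary cortical neurons on 16-electrode MEA wells were recorded 40 min at baseline on DIV 13 or 15, then 40 min after compound (0.03-40 uM), at 37 C. Value is percent change per well, fitted in loss direction versus DMSO.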

A short description of test [10]: CCTE_Shafer_MEA_acute_network_burst_percentage: CCTE's Neural Acute Assay for Percentage of Network Bursts, Shafer Lab (AID 2284022).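 Further: curves fitted for loss so actives lower network burst percentage.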 In outline: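 Primary rat cortical neurons on 16-electrode MEA wells, treated on DIV 13 or 15 with compound (0.03-40 uM); 40-min baseline and 40-min post-exposure recordings at 37 C. Value is percent change in spikes within network bursts versus baseline, DMSO negative control.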

Test [11] is described as follows: CCTE_Shafer_MEA_acute_cross_correlation_area: CCTE's Neural Acute Assay for Area of Cross Correlation, Shafer Lab (AID 2284024).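 Further: area under pooled inter-electrode spike cross-correlation near zero lag as percent change from own baseline; curves fitted for loss of cross-correlation area so actives lower synchrony.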 The essentials: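 Primary rat cortical neurons on 48-well MEA plates (16 electrodes/well) were recorded 40 min at baseline on DIV 13 or 15, then 40 min with compound (0.03-40 uM) at 37 C; cross-correlation area expressed as percent change from baseline.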

Test [12] is described as follows: CCTE_Shafer_MEA_acute_synchrony_index: CCTE's Neural Acute Assay for Synchrony, Shafer Lab (AID 2284027).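 Further: fitted for loss of signal so actives lower synchrony relative to DMSO.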 In outline: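 Readout is percent change in the unitless network synchrony index (0 low, 1 high) between a 40-min baseline and a 40-min recording in compound. Cultures were primary rat cortical neurons on MEAs, treated at 0.03-40 uM on DIV 13 or 15.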
Test [13] can be described thus: CCTE_Harrill_HTTr_CellCount_MCF7: CCTE's Cell Proliferation Assessment for the High-Throughput Transcriptomics (HTTr) Platform, Harrill Lab (AID 2284012; active means hit-call score of the fitted dose curve at least 0.9, where 1 is the maximum;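 further: cells exposed to compound for six hours; intended direction is loss of nuclei count meaning fewer cells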). In outline: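 Chemicals in eight-point dilution series are added to MCF-7 cells for six hours, nuclei are stained with Hoechst and imaged, and per-well nuclei counts are fitted in both directions relative to DMSO controls.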

A short description of test [14]: CCTE_Shafer_MEA_dev_firing_rate_mean: CCTE's Neural Network Formation Assay for Mean Firing Rate, Shafer Lab (AID 2284031).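 Further: AUC of well mean spike rate recorded on DIV 5 7 9 and 12.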 The essentials: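 Rat primary cortical neurons were seeded on multielectrode arrays and treated from plating through day 12, with redosing at each feed. Spontaneous spiking was recorded four times; mean firing rate AUC was fitted downward against DMSO.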

Test [15] is described as follows: CCTE_Shafer_MEA_dev_per_burst_spike_percent: CCTE's Neural Network Formation Assay for Percent of Spikes in a Burst, Shafer Lab (AID 2284032). In outline: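 Rat primary cortical neurons on 16-electrode MEA wells, dosed from plating day 0 for 12 days with renewal on DIV 5 and 9; spikes-in-bursts percentage averaged over bursting electrodes, collapsed as AUC across days 5, 7, 9, 12; loss direction versus DMSO.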

Test [16] is described as follows: CCTE_Deisenroth_AIME_96WELL_CTox_Active: Cytotoxicity Assessment (CTOX) in CCTE's 96-well Estrogen Receptor Transactivation Assay with AIME metabolic competence (metabolism positive), Deisenroth Lab (AID 2284028; active means hit-call score of the fitted dose curve at least 0.9, where 1 is the maximum). In outline: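 Chemicals (0.002–200 uM) were first incubated 2 h with alginate-immobilized phenobarbital/beta-naphthoflavone-induced male rat liver S9; conditioned medium then went onto VM7Luc4E2 cells for 24 h, with viability read by protease-substrate fluorescence, fitted bidirectionally.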

The target of test [17] is Estrogen receptor (Homo sapiens) (UniProt P03372). Put plainly: CCTE_Deisenroth_AIME_384WELL_LUC_Active: CCTE's 384-well Estrogen Receptor Transactivation Assay with AIME metabolic competence (ERTA luciferase; metabolism positive), Deisenroth Lab (AID 2284030; active means hit-call score of the fitted dose curve at least 0.9, where 1 is the maximum). In outline:
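Test chemicals (10-point series, 0.002 - 200 uM) were preincubated 2 hours with alginate-immobilized phenobarbital/beta-naphthoflavone-induced male Sprague Dawley rat liver S9; conditioned medium then went onto VM7Luc4E2 breast cells for 24 hour. Luciferase gain-of-signal fitted relative to 17beta-estradiol.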

Test [18] has the same target. Put plainly: CCTE_Deisenroth_AIME_384WELL_LUC_Inactive: CCTE's 384-well Estrogen Receptor Transactivation Assay without AIME metabolic competence (ERTA luciferase; metabolism negative), Deisenroth Lab (AID 2284038; active means hit-call score of the fitted dose curve at least 0.9, where 1 is the maximum;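 further: VM7Luc4E2 breast cells given medium preincubated 2 h with S9-free microspheres; hits raise estrogen receptor luciferase signal so potencies reflect agonists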). In outline: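 Metabolism-negative mode: chemicals (10-point, 0.002–200 uM) held 2 h with alginate-water microspheres, then conditioned medium applied to VM7Luc4E2 cells for 24 h. Luciferase induction referenced to 17beta-estradiol.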

The structures appear in SMILES notation. Results filed as inconclusive are left out. Activity calls are given as the source filed them. How the source made its calls, unless noted: active means hit-call score of the fitted dose curve at least 0.9, where 1 is the maximum; inactive means score below 0.9.

Estrogen receptor (Homo sapiens), sequence (P03372 whole entry, looked up): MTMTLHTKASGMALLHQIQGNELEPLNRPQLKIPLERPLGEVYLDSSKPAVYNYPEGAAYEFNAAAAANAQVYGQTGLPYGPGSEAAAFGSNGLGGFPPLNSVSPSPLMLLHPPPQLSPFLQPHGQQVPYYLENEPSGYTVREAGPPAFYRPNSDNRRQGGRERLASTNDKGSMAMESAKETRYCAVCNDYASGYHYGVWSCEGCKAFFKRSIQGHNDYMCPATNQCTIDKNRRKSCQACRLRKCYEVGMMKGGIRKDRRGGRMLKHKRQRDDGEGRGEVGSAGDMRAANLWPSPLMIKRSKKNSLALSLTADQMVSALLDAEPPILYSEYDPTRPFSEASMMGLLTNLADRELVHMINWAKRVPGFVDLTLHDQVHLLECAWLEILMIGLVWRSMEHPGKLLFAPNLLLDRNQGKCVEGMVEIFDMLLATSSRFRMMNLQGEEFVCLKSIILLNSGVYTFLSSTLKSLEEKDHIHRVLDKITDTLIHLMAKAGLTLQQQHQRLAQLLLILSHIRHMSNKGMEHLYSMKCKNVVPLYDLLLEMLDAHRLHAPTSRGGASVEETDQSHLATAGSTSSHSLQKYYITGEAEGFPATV

Consider `CCCCCCCCCCCCO`, for which the result in [1], in [2], in test [3], in [5], in test [7] and in test [9] was inactive. For the same compound, in test [11], the result was inactive. Also, the AC50 (in general, the concentration giving half of the maximal activity seen) in test [4] was 20 µM (active); in [6], 25.5 µM (active); in test [8], 26.7 µM (active); in test [10] it was 25.8 µM (active); in [12] it was 27.6 µM (active).
For the compound `O=C1O[C@H]([C@@H](O)CO)C(O)=C1O`, the outcome in [1], in test [13], in test [2], in test [3], in [4] and in [5] was inactive. Moreover, the result in test [6], in test [7], in [8], in test [9], in [10] and in test [11] was inactive. Moreover, the outcome in test [12], in test [14] and in test [15] was inactive.
Take `Oc1ccccc1`: the outcome in test [1], in test [13], in [14] and in test [15] was inactive.
On to `CN(C)C(=O)C1(N2CCCCC2)CCN(CC[C@@]2(c3ccc(Cl)c(Cl)c3)CN(C(=O)c3ccccc3)CCO2)CC1`, for which the outcome in test [1], in [13], in test [5], in test [7] and in test [11] was inactive. For the same compound, the AC50 in test [2] was 2.11 µM (active); in [3], 1.81 µM (active); in test [4], 2.5 µM (active); in test [6], 19.4 µM (active); in test [8], 20.4 µM (active); in [9], 22.4 µM (active). Further, the AC50 is 17.8 µM (active) in test [10] and 19.5 µM (active) in test [12].
Turning to `O=c1c(-c2ccc(O)cc2)coc2cc(O)cc(O)c12`, the outcome in [1], in [13] and in [16] was inactive.
Take `Cc1oc2c(NC(=O)c3c(Cl)cccc3Cl)cccc2c1C(C)(C)O`: the outcome in [1], in test [13], in test [17] and in [18] was inactive.
For the compound `CC[C@@H]1C[C@H](N(Cc2cc(C(F)(F)F)cc(C(F)(F)F)c2)C(C)=O)c2cc(C(F)(F)F)ccc2N1C(=O)OC(C)C`, the result in test [1], in [2], in [4], in test [5], in test [6] and in test [7] was inactive. Moreover, the compound was called inactive in test [8], in [9], in test [10] and in [11]. Besides, the figures for the AC50 in test [3] and in [12] were 4.21 µM (active) and 3.97 µM (active), respectively.
For `CC[C@H](NC(=O)c1cc(F)ccc1NS(=O)(=O)c1cccc2cccnc12)c1ccccc1`, the outcome in test [1] and in test [17] was inactive.
Regarding `CCCCCCCCOC(=O)c1cc(O)c(O)c(O)c1`, the result in [1], in [13], in [3], in [4], in test [5] and in [18] was inactive. Moreover, the AC50 is 4.91 µM (active) in [2]; 5.8 µM (active) in test [6]; 7.82 µM (active) in [7]; 7.51 µM (active) in [8]; 8.24 µM (active) in test [9]; 9.35 µM (active) in test [10]. In addition, the AC50 in [12] is 8.07 µM (active).
Regarding `CCCOC(=O)c1cc(O)c(O)c(O)c1`, the outcome in test [1] and in test [13] was inactive. For the same compound, the AC50 in test [17] is 35.9 µM (active); in test [18], 43.6 µM (active).
Turning to `CC(C)(C)c1cc(/C=C2\SC(N)=NC2=O)cc(C(C)(C)C)c1O`, the result in test [1], in test [13], in test [2], in test [3], in test [4] and in [6] was inactive. Besides, the result in test [7], in test [8], in [9], in test [10], in [11] and in [12] was inactive. The compound was called inactive in test [17] and in [18]. The AC50 in test [5] was 14.6 µM (active).
